The results in this text go back to PubChem BioAssay (NCI).

Molecules are shown by their SMILES. Compounds without any hit were thinned out: in the full panel of roughly 83,000, 20% have a hit.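 96-well plates, one dose, 48 hours. Percent growth reported; active if below 10.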 Unmarked numbers belong to inactive results. Activity calls are given as the source filed them.

Test in all cases: NCI-60 one-dose screen, 48 h (100 = growth as untreated, 0 = no growth, -100 = all killed)
Settings in all cases: 10 µM unless noted

For test [1], the system named is MOLT-4 leukemia.
Test [2] concerns RPMI-8226 leukemia.
Test [3] deals with OVCAR-8 ovarian.
For test [4], the system named is OVCAR-5 ovarian.
For test [5], the system named is OVCAR-4 ovarian.
For test [6], the system named is SK-OV-3 ovarian.
The subject of test [7] is IGROV1 ovarian.
Test [8] has as its system OVCAR-3 ovarian.
Test [9] has as its system HS 578T breast.
Test [10] has as its system NCI/ADR-RES ovarian.
In test [11] the test system is T-47D breast.
Test [12] has as its system BT-549 breast.
Test [13] concerns MDA-MB-435 melanoma.
Test [14] deals with SW-620 colon.
The subject of test [15] is MCF7 breast.
The subject of test [16] is HCT-116 colon.
Test [17] has as its system HCC-2998 colon.
Test [18] deals with KM12 colon.

Turning to `CC[C@H](C)[C@H](NC(=O)[C@H]1CCCCN1C)C(=O)N(C)[C@H](C[C@@H](OC(C)=O)c1cccc(C(=O)N[C@@H](Cc2ccccc2)C[C@H](C)C(=O)O)n1)C(C)C`, the growth is 17.8% in [1]; 22.7% in [2]; 17.7% in test [3]; 52% in test [4]; 34.7% in [5]; 8.71% (active) in test [6]. The growth in test [7] is 25.7%; in [8] it was -27.7% (active); in test [9], 28.1%; in test [10] it was 15.6%; in [11], 66.8%; in [12] it was -18.7% (active). Further, the growth in [13] is -48.8% (active); in test [14], 28.3%; in test [15], 14.7%; in test [16] it was -0.292% (active); in test [17], 17.1%.

On to `CN1CCC(O)(c2ccc(F)cc2)C(C(=O)c2ccc(F)cc2)C1` (stereo not drawn), for which the growth in test [1] is 94.2%; in [2], -9.61% (active); in [3] it was 102%; in [4] it was 93.2%; in [5] it was 102%; in [6] it was 102%. Besides, the growth in [7] was 96.3%; in [8], 111%; in test [9], 101%; in test [10] it was 103%; in [11] it was 94.7%; in [12], 96%. Also, the growth in test [13] is 110%; in test [14], 99%; in [15], 85.3%; in test [16], 101%; in test [17], 101%; in test [18] it was 105%.

On to `O=C(CCl)c1ccc([N+](=O)[O-])o1`, for which the growth in test [1] is -52.8% (active); in test [2], -47.7% (active); in test [3] it was 8.79% (active); in test [4], -72.8% (active); in test [5], 2.25% (active); in [6] it was 102%. For the same compound, the growth in [7] was 1.46% (active); in [8], -100% (active); in test [9] it was 40.9%; in test [10], -49.5% (active); in test [11], -53.5% (active); in test [12], 44.3%. Further, the growth is -4.26% (active) in [13]; -97% (active) in test [14]; 18.6% in test [15]; -100% (active) in test [16]; 31.1% in test [17]; -21.2% (active) in test [18].

As to `COc1ccc(Nc2ccc([N+](=O)[O-])cc2[N+](=O)[O-])cc1CN(CCCl)CCCl`, the growth was 0.406% (active) in test [1]; 0.0676% (active) in test [2]; 30.6% in test [3]; 50.2% in test [4]; 52.8% in [5]; 48.3% in test [6]. The growth in test [7] is 32.7%; in [8] it was 20%; in test [9], 66.7%; in [10] it was 26.9%; in test [11] it was 22.6%; in test [12], 40.1%. Also, the growth was 55.2% in test [13]; 20.3% in test [14]; 19.3% in [15]; 20.8% in test [16]; 37.7% in [17]; 53.1% in [18].

`CC1[C@H](C)OC(=O)CC(O)CC(O)CC(O)CCC(O)C(O)C[C@]2(O)CC(O)C(C(=O)O)C(CC(OC3O[C@H](C)[C@@H](O)[C@H](N)[C@@H]3O)/C=C/C=C/C=C/C=C/CC/C=C/C=C/[C@H](C)[C@H]1O)O2` (stereo partly drawn): the growth in [1] was 122%; in test [2], 106%; in test [3], 92%; in test [4], 95.4%; in test [5], 102%; in test [6], 110%. Also, the growth in test [7] is 101%; in test [8], 109%; in test [9] it was 97%; in [10], 93.2%; in test [11] it was 108%; in test [12], 105%. Moreover, the growth was 102% in test [13]; 99.5% in test [14]; 104% in test [15]; 97% in [16]; 103% in test [17]; 106% in test [18].

For the compound `COc1cccc2c1c(C(=O)c1ccco1)cn2Cc1ccc(F)cc1`, the growth was 307% in test [1]; 182% in test [2]; 108% in [3]; 122% in [4]; 114% in test [5]; 122% in test [6]. In addition, the growth in test [7] was 8.63% (active); in test [8] it was 108%; in [9], 122%; in test [10], 104%; in [11], 97.2%; in [12] it was 116%. Also, the growth was 148% in [13]; 109% in test [14]; 99.6% in test [15]; 111% in test [16]; 102% in test [17]; 116% in [18].

With `CC(C)(NC(=O)O[C@@H]1CN2CCC1CC2)c1csc(-c2ccc(F)cc2)n1`, the growth in test [1] was 91.3%; in test [2], 103%; in [3] it was 102%; in [4], 96.2%; in test [5], 97.4%; in test [6], 99.6%. The growth was 101% in [7]; 109% in [8]; 98.2% in test [9]; 96.8% in [10]; 88.3% in test [11]; 101% in [12]. The growth in [13] is 99.1%; in test [14], 99.2%; in test [15] it was 90.3%; in [16], 95.5%; in test [17], 102%; in test [18], 101%.

On to `N#CC1(c2ccccc2)CCN(Cc2ccccc2)CC1`, for which the growth was 107% in test [1]; 77% in test [2]; 104% in [3]; 98% in test [4]; 113% in [5]; 107% in test [6]. For the same compound, the growth was 115% in test [7]; 101% in test [8]; 96.3% in [9]; 99.7% in [10]; 100% in test [11]; 102% in test [12]. The growth in test [13] is 95.2%; in test [14], 101%; in test [15], 110%; in [16], 104%; in test [17], 113%; in test [18], 99.7%.
